The source made the active and inactive calls. How the source made its calls: active means hit-call score of the fitted dose curve at least 0.9, where 1 is the maximum; inconclusive means response in the unintended direction; inactive means score below 0.9.

Outcome and AC50 data for 13 compounds are collected here from PubChem BioAssay (EPA / NIEHS).

This test can be described thus: Tanguay_ZF_120hpf_ActivityScore_legacy: (Legacy) Oregon State University Tanguay Lab 120 Hour Post-fertilization zebrafish Assay Score for Activity (AID 2283742).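 On AC50: dechorionated Tropical 5D wild-type zebrafish embryos held singly per well.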 The essentials: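 Dechorionated 5D embryos, one per well, static exposure 6–120 hpf, 28C, sealed and dark; final DMSO 0.64% (vol/vol). Brightfield binary scoring of mortality plus 18 endpoints; gain-of-signal fit versus DMSO baseline.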
`CSc1nc(NC(C)C)nc(NC(C)C)n1`: the result was inactive. A word on the AC50: it is the concentration at which the activity in the assay is half-maximal. In the case of `CC(C)[C@H](C(=O)O[C@H](C#N)c1cccc(Oc2ccccc2)c1)c1ccc(Cl)cc1`, the AC50 was 1.53 µM (active).

For `Cc1nn(-c2cc(NS(C)(=O)=O)c(Cl)cc2Cl)c(=O)n1C(F)F`, the call was inactive. On to `CCCCOC(=O)[C@@H](C)Oc1ccc(Oc2ccc(C#N)cc2F)cc1`, for which the outcome was inactive.

For the compound `COc1cccc(C(=O)NN(C(=O)c2cc(C)cc(C)c2)C(C)(C)C)c1C`, the compound was called inactive. As to `CCCSP(=O)(OCC)Oc1ccc(Br)cc1Cl` (stereo not drawn), the outcome was inactive. Still for that read-out and setting: the value for `CC(C)N(C(=O)SCC(Cl)=C(Cl)Cl)C(C)C` was “inactive”; that for `CCc1cccc(C)c1N(C(=O)CCl)C(C)COC` (stereo not drawn) was “inactive”; that for `CN(C)NC(=O)CCC(=O)O` was “inactive”. For the compound `CCOP(=S)(OCC)Oc1ccc([N+](=O)[O-])cc1`, the call was inactive. Same read-out and setting: the value for `O=C(O)c1cc(Oc2ccc(C(F)(F)F)cc2Cl)ccc1[N+](=O)[O-]` was “inactive”; that for `CC1(C(=O)Nc2ccc(O)c(Cl)c2Cl)CCCCC1` was “inactive”; that for `CCC(=NOC/C=C/Cl)C1=C(O)CC(C2CCOCC2)CC1=O` (stereo not drawn) was “inactive”.
